# Results published in PMC12136788.
# Numbering of substitutions follows the chain as printed. Whole data set: some 24,000 sequences, median “enrichment r” near 0.99, cut for the highest 2% near 3.7. This is one part of a sample in which the highest values are shown more often than they occur.
# T1: UNK ZnF1-3 (human, UniProt Q9C0B0 31-174)
# T1 sequence: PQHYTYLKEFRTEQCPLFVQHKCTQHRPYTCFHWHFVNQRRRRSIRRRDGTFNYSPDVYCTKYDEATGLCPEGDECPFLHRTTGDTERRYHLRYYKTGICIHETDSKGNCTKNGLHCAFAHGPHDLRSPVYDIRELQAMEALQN
# B1: chr9:127920631:127920632:-_ENSG00000119414_ENST00000456642|hu_mus|motif|central (ssRNA)
# RNA: GGGAGUUCUACAGUCCGACGAUCAAUACGGUCAGGCCACUUAGCCUUUAGUGCAAGAAGAUAAGUGAAGGUCUCCAAACGGUAGUAACCUCUGUCUACAAAAUCACCCAUAAAUAUGUAGUUUGUGUCAGGAACCUGACCUCCCAACAGAGGAUUGAGCAUCA
# B2: chr7:140404665:140404666:+_ENSG00000090266_ENST00000247866|hu_hu|hu_hu_hu_mus_False|1_1 (ssRNA)
# RNA: GGGAGUUCUACAGUCCGACGAUCUGCUCCUACUCGUCCAGAGAGUUUACAGUGUCAGUCCUCGUCAUCAGGAGGGAUUCCCAGUUCUUCAUCUGUCCACUGUGAAGGAUCUGGAUAUGAAAAGUGACCCAGCACAGCUUCUGACAACAGAGGAUUGAGCAUCA
# B3: chr7:109302599:109302600:-_ENSMUSG00000063550_ENSMUST00000070165|mus_mus|FALSE|FALSE (ssRNA)
# RNA: GGGAGUUCUACAGUCCGACGAUCAGAGUCAUCUUCUCCAUCCUGCUGAUUGUUCUCAUCAACAGGUUUGCUCAGGAAGCUAAAUCUUUCUCCAUUUUCUGGAUACUCAGAGGGUGAAGCUAGAUCUUCUGAAUCAUGAUUAACCAACAGAGGAUUGAGCAUCA
# B4: chr8:26227902:26227903:+_ENSG00000221914_ENST00000315985|hu_hu|motif|central (ssRNA)
# RNA: GGGAGUUCUACAGUCCGACGAUCGGAAUGCCAACCCUAAUUCACUUUGUCUUGAAAUAUAUACAGAUUGUUUGUAGUAGCGGCGGCAAUGAUAUUUUCCUUGGGGUGCCAGGCUGUGUGAAGGAUUUUCUUAUUGAAGUCUAGCAACAGAGGAUUGAGCAUCA
# B5: 16983635_16983755_221_5pUTR_ENSMUSG00000063358_ENSMUST00000069107|mouse|control|control (ssRNA)
# RNA: GGGAGUUCUACAGUCCGACGAUCGACCAUCUCCGGGCCCGCCGCCGCCGCCGCCGCCAUGUUGGCUGCACAGCCGCCGCCGCCGCCGCCGCCGCCGCGUUCGGUUCGACGCUUCGCGGCUGCCGCUCGACUUAUGCUGCGCUUCAACAGAGGAUUGAGCAUCA
# B6: chr3:179287964:179287965:+_ENSG00000136518_ENST00000429709|hu_hu|hu_hu_hu_mus_True|18_18 (ssRNA)
# RNA: GGGAGUUCUACAGUCCGACGAUCCUUGAGUGGUGAGAUGGCCUCCAUGUUCUCCCUGGGCACGCGGAGGGCAUUGGUGUCUAUGUAGUAGGUGGGCCCGCCCUGCUUGCCUUUGUCGCCAUCUAUUUCCAUCAUUGUACUUCCCAACAGAGGAUUGAGCAUCA
# B7: chr5:171327072:171327073:-_ENSG00000072803_ENST00000265094|hu_hu|FALSE|FALSE (ssRNA)
# RNA: GGGAGUUCUACAGUCCGACGAUCUACCAGCUCUGCUGCACACAGAGACCUGGCAUCCAGGUACGAAAGAAUGUUUUCUGCUAUGUGAUCUAAGCCUUGCUCUGGUAAAGCGGUAAUAAAGUCCCGCUGCAACAUGGGCUUCAGCAACAGAGGAUUGAGCAUCA
# B8: 97033003_97034721_1993_CDS_ENSG00000121152_ENST00000240423|human|control|control (ssRNA)
# RNA: GGGAGUUCUACAGUCCGACGAUCCCUGUGGUUUGCCUCUGCAUCUGCCUCCUUUCCGGAGAGCGCUGUCAGCAGACUCCACAUGCUCUGCUUCAGUUUCUUCAUGUCCAUCUUUUUGGCAGUCUUGGCAUAGUGAAUUUCAAUCAACAGAGGAUUGAGCAUCA
# B9: chr2:151796264:151796265:-_ENSMUSG00000027459_ENSMUST00000062047|mus_mus|motif|central (ssRNA)
# RNA: GGGAGUUCUACAGUCCGACGAUCUGUUCGGCUGGCCUCAGAUGGGGACACAGGACUAUCACACAAGUUGAUGAGGCUGCGGAGGAUGUCGAGGUCCAGUUGGGGCCGGCGGCCAGAACAGGGCAGGACUCGGCGACUGGGUGUCAACAGAGGAUUGAGCAUCA
# B10: chr17:38438176:38438177:+_ENSG00000171475_ENST00000323571|hu_mus|FALSE|FALSE (ssRNA)
# RNA: GGGAGUUCUACAGUCCGACGAUCCCCCCUGACCAUGUAGCUAGGGACUGAGAGUCACAGGGAAGGGAAAGCUUACACCUGGAAUGUGAAGAAUCUGAUUUACAGCUGAUGGCAGGUUGGGUUUCCAGAAGGGCAGACAGCGCACAACAGAGGAUUGAGCAUCA
# B11: chr6:144948378:144948379:-_ENSMUSG00000030268_ENSMUST00000111742|mus_mus|FALSE|FALSE (ssRNA)
# RNA: GGGAGUUCUACAGUCCGACGAUCAGGGAACACCAGGCCAGCAGGGCUGCAUGGGGAGCCCAAAUCUGCCCCAAUUAGAAACAAACAAACAAAAAAAAAACAACCAAAACAAAAAACAAAAGAACCUCACCAGCAAAAGAAACACAACAGAGGAUUGAGCAUCA
# B12: chr2:125499325:125499326:+_ENSMUSG00000091337_ENSMUST00000164756|mus_mus|FALSE|FALSE (ssRNA)
# RNA: GGGAGUUCUACAGUCCGACGAUCGAGCUCUUCGGUCAGUCGAUUGACAACCAUCAGCGAAAACAGCUCUUCGAUAAAAGCUAGCUGGUCGAAAGGGCUCUUCUCACACCGCGCCUGAAAGCCGCCAUCCAGGGCAUCUCCGGCCAACAGAGGAUUGAGCAUCA
# B13: chrX:71549762:71549763:+_ENSMUSG00000019087_ENSMUST00000019231|mus_mus|mus_mus_mus_hu_False|8_18 (ssRNA)
# RNA: GGGAGUUCUACAGUCCGACGAUCAAACCCGUGUACUUCUUAUUGUUAGCACAACAUCACCAGAAAACGAUAACGACAGCCAAGCAGGACAGACAGUUAAGUAGUACUUCCACACUCCGCAAAUUCAAGGAACCUCAAACCUUACAACAGAGGAUUGAGCAUCA
# B14: chr14:76904430:76904431:+_ENSMUSG00000022010_ENSMUST00000022587|mus_mus|mus_mus_mus_hu_True|8_98 (ssRNA)
# RNA: GGGAGUUCUACAGUCCGACGAUCUGCAGCCAAAAACAGAGAGAGGGAAAAAAAGAGGGAACACCAGCAGCCUUGUAUAAGCUAGAUAAAAUCUUCUGGCUUUCCGCAGCCCAGGGAGAAACAGAAAUGGUGCUGGCUAAUUUACAACAGAGGAUUGAGCAUCA
# B15: chr1:163116941:163116942:-_ENSG00000143248_ENST00000313961|hu_mus|FALSE|FALSE (ssRNA)
# RNA: GGGAGUUCUACAGUCCGACGAUCACAAAGCAGUCAGAAAGAACCAAAAAAAAGAAAAAAAAAAGAAAAAGAAAAAAGUGAGGGCUCUUAGACAACAGAUCCACAUAACCAAACUAACAUGAGCGAAAGAGUUAGCAACACAGCCAACAGAGGAUUGAGCAUCA
# B16: chr14:76904430:76904431:+_ENSMUSG00000022010_ENSMUST00000022587|mus_mus|mus_mus_mus_hu_True|58_98 (ssRNA)
# RNA: B14 RNA with U77C, G80A, U127A, G128C, U130G, G131C, C132A, U133G, G134C, G135C
# B17: chr3:9412954:9412955:+_ENSG00000134077_ENST00000452837|hu_mus|hu_hu_hu_mus_False|58_68 (ssRNA)
# RNA: GGGAGUUCUACAGUCCGACGAUCGGUUGAUAUCUCUUCUUUGAUGGCUGGAUUUUCAUAAUAGUCCAAGAUAUGAGAAUCUAAAGCGCUGCUGGCAUGCUUUUUCUUACCAUCUUUCUCAUCUGCUUUGUCUCCUUGUCCACACAACAGAGGAUUGAGCAUCA
# B18: chr16:94664741:94664742:+_ENSMUSG00000040785_ENSMUST00000117648|mus_hu|mus_mus_mus_hu_False|1_78 (ssRNA)
# RNA: GGGAGUUCUACAGUCCGACGAUCUGGUACUGAUCUUGGUAGCUGAUAUUCAGGAGAAAUGUUGGCCAAGGGUGUAUAUAUGCUGGUGUACUGGGGCAAACCUGGUAACACGUUUAUGUAUGCUGGCGGUGUCUGGGUGCCAAACAACAGAGGAUUGAGCAUCA
# B19: chr5:37680062:37680063:+_ENSMUSG00000029121_ENSMUST00000031004|mus_hu|mus_mus_mus_hu_False|1_8 (ssRNA)
# RNA: GGGAGUUCUACAGUCCGACGAUCUUUGGGUGUAGCUGGUACCUCGUACACAGGACCGUCAUACAUGCCCCUGGAAACCCCUUGCAAUCCAAAAACCUUAUUCCUGAUUUUGACGCGCUGGUACAGGUGCUCUGGGAAUGGCUUCAACAGAGGAUUGAGCAUCA
# B20: chrX:98862621:98862622:+_ENSMUSG00000034160_ENSMUST00000044475|mus_hu|mus_mus_mus_hu_False|18_28 (ssRNA)
# RNA: GGGAGUUCUACAGUCCGACGAUCCUGCAUCUCCUUUAGAGUGUUUCCCAUAUUAGAGUAGGCAUCAGCAAAGGUAGGACUGAUUCGAAUAGCCUCCUUAUAAUGCAUCAGUGCUUCCUGCAGCUUGCCCUGCUGCUGCAGUACCAACAGAGGAUUGAGCAUCA
# B21: chr7:135840685:135840686:-_ENSMUSG00000048170_ENSMUST00000057557|mus_mus|FALSE|FALSE (ssRNA)
# RNA: GGGAGUUCUACAGUCCGACGAUCCAACUCCCUUGAUUUAUCAAGGCCGACCCUGUUUCCUUGGUUAGCAGGGAAGAAUCUAAGGGACCACUGAUUGAUCUUCACACACAGCAGAUGAGAUUAACAGCAAGGUUCUAACUUUUCCAACAGAGGAUUGAGCAUCA
# B22: 128051196_128051651_161_3pUTR_ENSG00000163161_ENST00000285398|human|control|control (ssRNA)
# RNA: GGGAGUUCUACAGUCCGACGAUCCGCCGCCGAGGGAACCGCUUCCUGAGGGUCGUUCCCCGGGGCGUCCUCUUCAUCAUCCUCUUCAUCCUCAUAGUGCCGCUUCCUGGAUUUCUUCUUGUCGCGGUCCGCUCGGUCUCUUUUCAACAGAGGAUUGAGCAUCA
# Biological target: T1, UNK ZnF1-3
# Assay: nsRBNS (natural sequence RNA bind-n-seq); RBNS binding buffer (assumed for nsRBNS): 25 mM Tris pH 7.5, 150 mM KCl, 3 mM MgCl2, 0.01% Triton X-100, 500 ug/ml BSA, 20 U/ml SUPERase-In, 4 C; UNK is unkempt and MSI1 is Musashi-1; names of the RNAs are library labels; protein concentration not given here; high values mean tight binding
row,Binder,binding signal [enrichment R]
1,B1,0.995
2,B2,1.35
3,B3,0.565
4,B4,1.11
5,B5,0.486
6,B6,0.497
7,B7,1.05
8,B8,0.375
9,B9,0.777
10,B10,1.6
11,B11,7.87
12,B12,1.3
13,B13,1.46
14,B14,3.33
15,B15,10.6
16,B16,3.56
17,B17,0.465
18,B18,0.93
19,B19,0.776
20,B20,1.08
21,B21,1.03
22,B22,0.493
